Data on 14 compounds can be found in PubChem BioAssay.

Activity calls are given as the source filed them.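 The calls were made as follows, unless noted: active = fluorescence slope after compound addition differing from the mean of all screened samples at 99.7% confidence, in either direction; inactive = the rest.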

Test [1] is described as follows: inhibitors of TNFa-induced NFkB p65 translocation, primary screen, imaging, HUVEC, MLSMR starter and 10KST1 sets (AID 438;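 active = inhibition above 20% together with a positive visual image hit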;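 also: compound added about 3h40 before a 20 min TNFalpha stimulation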;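 as to inhibition: signal is the nuclear over cytoplasmic p65 intensity ratio per well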). The conditions noted are these: HUVEC TNFa-induced p65 nuclear translocation; cell count: measured here: nuclei count (cytotoxicity indicator), at 2.08 µM; inhibition: at 2 µM, stronger effect = higher value, 0% TNFa-plus-vehicle, 100% no-TNFa wells.
A short description of test [2]: reduction of polyQ htt aggregates in cells – imaging, exon1htt(103Q)mCFP cells, high-content imaging, primary screen (AID 483;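 active = visual image review flags a hit and inhibition of aggregation exceeds 20%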;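 also: compound exposure lasted 3 days before fixation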;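 as to nuclei count: percent of the per-plate median nuclei count of sample wells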). The conditions noted are these: exon1htt(103Q)mCFP cell line, aggregate imaging, at 2 µM; inhibition of aggregation: stronger effect = higher value; nuclei count: measured here: cell count, toxicity.
Test [3] in a line: endothelial E-selectin expression blockers – imaging, HUVEC, immunofluorescence, MLSMR starter and 10KST1 sets, primary screen (AID 487;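 active = visually confirmed hit in the image check and inhibition above 20%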;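 as to inhibition: signal is fraction of cell area covered by stained E-selectin grains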;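 as to nuclei count: 100% = median nuclei count of all wells on the same plate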). As to conditions: HUVEC TNFalpha-induced E-selectin immunofluorescence imaging, at 2 µM; inhibition: stronger effect = higher value; nuclei count: measured here: cell number, toxicity.
The target of test [4] is Voltage-gated potassium channel subunit beta-2 (Rattus norvegicus) (UniProt P62483). In words: inhibitors of rat Kvbeta2 reductase activity – biochemical, NADPH fluorescence, primary screen (AID 622;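 active = fluorescence slope higher than the sample average by over 3 SD, cut at about -0.22 in these data, passing the limit was not always enough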;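 also: slope of raw intensity against log time taken from 70 to 1610 s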). The conditions noted are these: recombinant KvBeta, 4-cyanobenzaldehyde reduction, at 10 µM, stronger effect = higher value.
Voltage-gated potassium channel subunit beta-2 (Rattus norvegicus), sequence (P62483 whole entry, looked up): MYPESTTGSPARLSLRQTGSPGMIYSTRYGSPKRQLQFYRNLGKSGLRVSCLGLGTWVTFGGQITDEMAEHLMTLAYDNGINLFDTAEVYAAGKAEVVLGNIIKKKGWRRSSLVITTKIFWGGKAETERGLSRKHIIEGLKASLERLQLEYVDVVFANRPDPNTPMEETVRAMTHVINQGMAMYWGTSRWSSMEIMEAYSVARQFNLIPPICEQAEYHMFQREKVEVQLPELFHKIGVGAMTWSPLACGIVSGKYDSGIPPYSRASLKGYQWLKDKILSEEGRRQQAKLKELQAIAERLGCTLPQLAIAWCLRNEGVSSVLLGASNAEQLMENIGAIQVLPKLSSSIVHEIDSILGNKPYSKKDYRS
Test [5] shares this target. The experiment in a line: enhancers of rat Kvbeta2 NADPH turnover – biochemical, NADPH fluorescence, primary screen (AID 623;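 active = NADPH fluorescence slope more negative than the mean of all samples by about 3 SD, 99.7% confidence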;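 also: fluorescence intensity change per second fitted from 20 to 320 s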). The conditions noted are these: Recombinant KvBeta, NADPH fluorescence decrease slope, 10 min; at 10 µM; stronger effect = lower value.
For test [6], the target named is Alpha-2C adrenergic receptor (Homo sapiens) (UniProt P18825). In words: compounds altering alpha2C-coupled GIRK flux – cell-based, HEK293 alpha2C/GIRK1/2, thallium flux, primary screen (AID 624).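 Also: slope of fluorescence ratio to pre-addition baseline per second over 15 to 24 s.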 The conditions noted are these: thallium flux BTC fluorescence, at 10 µM, actives lie on both sides.
Alpha-2C adrenergic receptor (Homo sapiens), sequence (P18825 whole entry, looked up): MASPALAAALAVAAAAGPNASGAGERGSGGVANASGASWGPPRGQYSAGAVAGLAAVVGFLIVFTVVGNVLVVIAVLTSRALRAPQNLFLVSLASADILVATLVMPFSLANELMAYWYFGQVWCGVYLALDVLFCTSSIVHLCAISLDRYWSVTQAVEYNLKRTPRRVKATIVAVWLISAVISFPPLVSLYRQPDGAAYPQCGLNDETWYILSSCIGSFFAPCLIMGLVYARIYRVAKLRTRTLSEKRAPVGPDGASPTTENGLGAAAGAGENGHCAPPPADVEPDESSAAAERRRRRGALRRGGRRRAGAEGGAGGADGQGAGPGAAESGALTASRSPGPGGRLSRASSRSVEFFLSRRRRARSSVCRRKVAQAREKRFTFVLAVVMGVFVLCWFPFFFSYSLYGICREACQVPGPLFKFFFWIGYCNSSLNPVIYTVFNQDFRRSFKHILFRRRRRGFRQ
Test [7] is described as follows: blockers of RIG-like receptor reporter activation – cell-based, Sendai virus stimulus, luciferase, 10K MLSCN set, TLR/RLR signaling modifier project, primary screen (AID 602276;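 active = inhibition at or above 50% at 10 µM; inactive = inhibition below 50%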;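 also: firefly luciferase from ISG56 promoter only with Renilla not read in this screen; 0% = Sendai virus plus DMSO and 100% = medium plus DMSO without virus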). The conditions noted are these: HEK293 RL24 IRF3 luciferase reporter, at 10 µM, stronger effect = higher value.
The nature of test [8]: TLR3 IRF3 reporter activation blockers – cell-based, poly I:C stimulus, luciferase, 10K MLSCN set, primary screen (AID 602277;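 active = inhibition of the reporter signal at or above 50%; inactive = inhibition below 50%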). As to conditions: HEK293-TLR3 RL24 IRF3 luciferase reporter, at 10 µM, stronger effect = higher value.

Turning to `O=C(CCN1C(=O)C2C3C=CC(C3)C2C1=O)NCCc1ccccc1Cl` (centres undefined), the cell count in test [1] is 408. Further, the inhibition in test [1] is 10.7% (inactive); in test [3], -111% (inactive); in test [7], -11.5% (inactive); in test [8] it was -13.2% (inactive). For the same compound, the inhibition of aggregation in test [2] was -1.6% (inactive). The nuclei count in test [2] worked out at 103%; in test [3] it was 99.4%. Moreover, the fluorescence slope in test [4] was -0.498 (inactive). The NADPH fluorescence slope in test [5] was -2.1e-05 (inactive). The slope in test [6] is 0.00634 (inactive).

On to `c1ccc(-n2cnc3cc(NCc4ccccn4)ccc32)cc1`, for which, in test [1], the cell count came out at 469. Besides, the inhibition is -5.7% (inactive) in test [1], -28.1% (inactive) in test [3], 20.8% (inactive) in test [7] and -8.3% (inactive) in test [8]. For the same compound, in test [2], the inhibition of aggregation was 25.1% (inactive). Besides, the figures for the nuclei count in test [2] and in test [3] were 102% and 183%, respectively. For the same compound, the fluorescence slope in test [4] was -0.596 (inactive). In test [5], the NADPH fluorescence slope was -4.4e-05 (inactive). Further, in test [6], the slope is 0.00529 (inactive).

With `C/C=C/c1ccc(OCCn2cncn2)c(OC)c1`, in test [1], the cell count amounted to 746. Further, the inhibition in test [1] was -6.6% (inactive); in test [3], -73.8% (inactive); in test [7], -19.9% (inactive); in test [8], 2% (inactive). The inhibition of aggregation in test [2] was -27.6% (inactive). The results for the nuclei count in test [2] and in test [3] were 132% and 120%, respectively. The fluorescence slope in test [4] was -0.519 (inactive). Moreover, in test [5], the NADPH fluorescence slope was 3.6e-05 (inactive). For the same compound, the slope in test [6] is 0.00659 (inactive).

With `c1ccc(C(Cc2nc(-c3ccccn3)no2)c2ccccc2)cc1`, the cell count in test [1] turned out to be 337. Further, the inhibition in test [1] was -8% (inactive); in test [3], -83.3% (inactive); in test [7], 20.3% (inactive); in test [8] it was 14.4% (inactive). Moreover, the inhibition of aggregation in test [2] is 4% (inactive). Also, the results for the nuclei count in test [2] and in test [3] were 110% and 100%, respectively. Further, the fluorescence slope in test [4] was -0.449 (inactive). Besides, the NADPH fluorescence slope in test [5] was -6.2e-05 (inactive). Further, in test [6], the slope is 0.00562 (inactive).

As to `CS(=O)(=O)c1ccc2nc(NC(=O)c3cccs3)sc2c1`, the cell count in test [1] came out at 351. The inhibition in test [1] was -2.9% (inactive); in test [3] it was 3.9% (inactive); in test [7], -10.7% (inactive); in test [8] it was -21.1% (inactive). Further, in test [2], the inhibition of aggregation was 4.4% (inactive). Also, the nuclei count in test [2] is 105%; in test [3], 104%. Moreover, the fluorescence slope in test [4] was -0.487 (inactive). The NADPH fluorescence slope in test [5] was -5.8e-05 (inactive). Besides, in test [6], the slope is 0.00673 (inactive).

`O=C(CSc1ncc(-c2ccc(F)cc2)[nH]1)N1CCCCC1`: in test [1], the cell count is 425. Besides, the inhibition was 0% (inactive) in test [1], -25.6% (inactive) in test [3], -13% (inactive) in test [7] and -71.4% (inactive) in test [8]. Besides, in test [2], the inhibition of aggregation was -11% (inactive). Moreover, the values for the nuclei count in test [2] and in test [3] were 78.3% and 106%, respectively. In test [4], the fluorescence slope was -0.331 (inactive). Further, the NADPH fluorescence slope in test [5] is -5.1e-05 (inactive). Besides, the slope in test [6] is 0.00631 (inactive).

For `O=C(Nc1ccc(N2CCCC2)cc1)c1cccc(F)c1`, the cell count in test [1] came out at 694. For the same compound, the inhibition is 1.6% (inactive) in test [1], -83.5% (inactive) in test [3], 11.4% (inactive) in test [7] and -67.8% (inactive) in test [8]. In test [2], the inhibition of aggregation is 24.1% (inactive). Further, the nuclei count in test [2] was found to be 94.5%; in test [3] it was 148%. In addition, the fluorescence slope in test [4] was -0.436 (inactive). The NADPH fluorescence slope in test [5] is 7e-06 (inactive). In addition, the slope in test [6] was 0.0066 (inactive).

As for `CCN(CC)c1ccc(NC(=O)CN2C(=O)CC(C)(C)S(=O)(=O)c3ccccc32)c(C)c1`, in test [1], the cell count stood at 879. The inhibition was 5.8% (inactive) in test [1], -63.3% (inactive) in test [3], 10.9% (inactive) in test [7] and -2.32% (inactive) in test [8]. For the same compound, the inhibition of aggregation in test [2] was 30.2% (inactive). In addition, the results for the nuclei count in test [2] and in test [3] were 60.8% and 125%, respectively. Moreover, the fluorescence slope in test [4] was -0.465 (inactive). Moreover, the NADPH fluorescence slope in test [5] was -2.5e-05 (inactive). The slope in test [6] is 0.00659 (inactive).

For `CC1CCCCN1S(=O)(=O)c1ccc(NC(=O)c2cccs2)cc1` (centres undefined), in test [1], the cell count amounted to 678. For the same compound, the inhibition in test [1] is -14.6% (inactive); in test [3], -25.1% (inactive); in test [7] it was -0.562% (inactive); in test [8], 5.71% (inactive). Besides, the inhibition of aggregation in test [2] was 25.4% (inactive). The nuclei count is 86.3% in test [2] and 104% in test [3]. For the same compound, the fluorescence slope in test [4] is -0.431 (inactive). Besides, the NADPH fluorescence slope in test [5] is 9.2e-06 (inactive). Also, the slope in test [6] was 0.00361 (inactive).

As for `CCc1ccccc1N1CC23C=CC(O2)C(C(=O)O)C3C1=O` (centres undefined), in test [1], the cell count is 591. Moreover, the inhibition in test [1] was -3.4% (inactive); in test [3], -23.4% (inactive); in test [7] it was 12.3% (inactive); in test [8], 36.8% (inactive). Further, the inhibition of aggregation in test [2] was -8.2% (inactive). For the same compound, the nuclei count was 103% in test [2] and 105% in test [3]. In test [4], the fluorescence slope is -0.515 (inactive). For the same compound, in test [5], the NADPH fluorescence slope is -2.2e-05 (inactive). Besides, in test [6], the slope was 0.00685 (inactive).

As to `Cc1c(NC(=O)CCc2ccc(S(=O)(=O)N3CCOCC3)cc2)c(=O)n(-c2ccccc2)n1C`, the cell count in test [1] was 575. Moreover, the inhibition in test [1] is 4.1% (inactive); in test [3], -86.1% (inactive); in test [7], -8.63% (inactive); in test [8], 5.48% (inactive). In addition, the inhibition of aggregation in test [2] is -26.2% (inactive). The results for the nuclei count in test [2] and in test [3] were 119% and 112%, respectively. The fluorescence slope in test [4] was -0.527 (inactive). For the same compound, in test [5], the NADPH fluorescence slope is -1.9e-05 (inactive). The slope in test [6] is 0.00736 (inactive).

Turning to `CC(C)(Oc1ccc(Cl)cc1)C(=O)NCc1ccncc1`, the cell count in test [1] stood at 419. In addition, the inhibition is 5.2% (inactive) in test [1], -85.3% (inactive) in test [3], 11.3% (inactive) in test [7] and 12.2% (inactive) in test [8]. For the same compound, the inhibition of aggregation in test [2] is -21% (inactive). For the same compound, the nuclei count is 96.4% in test [2] and 113% in test [3]. The fluorescence slope in test [4] is -0.297 (inactive). Besides, the NADPH fluorescence slope in test [5] is -5.5e-05 (inactive). Moreover, the slope in test [6] is 0.00503 (inactive).

For `O=C(CCn1cccc1)N1CCc2ccccc21`, the cell count in test [1] amounted to 281. The inhibition in test [1] is 6.5% (inactive); in test [3], -12% (inactive); in test [7] it was -13.2% (inactive); in test [8] it was -44.8% (inactive). For the same compound, the inhibition of aggregation in test [2] is -5.2% (inactive). Moreover, the nuclei count is 108% in test [2] and 106% in test [3]. In test [4], the fluorescence slope was -0.554 (inactive). Moreover, in test [5], the NADPH fluorescence slope is 2e-05 (inactive). Besides, the slope in test [6] is 0.00578 (inactive).

Take `CCN(CC)c1ccc(/C=N/n2nnnc2N)c(O)c1`: the cell count in test [1] worked out at 428. For the same compound, the inhibition in test [1] was -1.1% (inactive); in test [3], -29.5% (inactive); in test [7], 4.84% (inactive); in test [8], 1.57% (inactive). For the same compound, the inhibition of aggregation in test [2] is -13.8% (inactive). Further, the nuclei count in test [2] amounted to 101%; in test [3] it was 130%. The fluorescence slope in test [4] was -0.413 (inactive). The NADPH fluorescence slope in test [5] was 6.9e-05 (inactive). Also, the slope in test [6] was 0.00627 (inactive).
